Experimental findings from the OligoGym collection are described below.
Note: reference of the scale not given here.

One assay addresses PEAR1. Description: pooled miR-30 sensor sort-seq; sequence = guide strand. The conditions noted are these: shRNA.
Sequence TTGGTGGTGGTAGTGAAGCTTT returned a sensor-assay potency score (higher = more potent) of -1.22.
Turning to TTCATCTCCATGTAGCTGCTCT, the sensor-assay potency score (higher = more potent) was 0.0491.
Consider TCCATGTAGCTGCTCTCCCGGG, for which the sensor-assay potency score (higher = more potent) was -1.66.
As to TTGCCTTTTTGCCAGTGCCGAT, the sensor-assay potency score (higher = more potent) was -1.65.
The same measure, in the same setting: next, TAGTAGTGACTGTAGCTCGGAG: -0.228; ATTGCTGTAGCTATAGCTGTAG: -0.261; TTGCTGTAGCTATAGCTGTAGC: -1.31.
The sequence TAGCAGGTCCCGTTCGAGGGGT had a sensor-assay potency score (higher = more potent) of -0.75.
TTTCACATGAGCAGCGTGCAGA: the sensor-assay potency score (higher = more potent) is -0.314.
On the same count and under the same terms, next, TAGCTATAGCTGTAGCTTCGGT: -1.04; TATAGCTGTAGCTTCGGTCCAG: 0.0436.
On the same count and under the same terms, under TCTGGCATGACATACTCGGAGC stands -0.939.

In another assay the target is PEBP1. Described as above. The conditions noted are these: shRNA.
TTCTTTTTTACATTCTGGGTTG showed a sensor-assay potency score (higher = more potent) of -0.707.
Still for that read-out and setting: next, TAAAATCACATTGTGTACCATT: -0.719; TAACACGTGCCAGCCACCGGGG: -1.45; TTTCTTTTTTACATTCTGGGTT: 0.0306.
ATACATGCAACACTGAACTGGG had a sensor-assay potency score (higher = more potent) of 0.364.
Still for that read-out and setting: under TATTATACATGCAACACTGAAC stands -0.804; under TATCACTGTAGACCTGGTCTTT, -0.444; under TAATCGGAGAGGACTGTGCCAC, -0.276.
In the case of TAAACCAGCCAGACATAGCGGT, the sensor-assay potency score (higher = more potent) is -0.718.
Sequence TATACATGCAACACTGAACTGG registered a sensor-assay potency score (higher = more potent) of 0.186.
For the sequence TTTGATCAAAACATAAATCAGA, the sensor-assay potency score (higher = more potent) is -0.67.
TGCTCTATCACTGTAGACCTGG yielded a sensor-assay potency score (higher = more potent) of 0.029.

Another assay deals with PECR. The description is as above. The note with it: shRNA.
TCAATCTCTCCAACTTACGGGA: the sensor-assay potency score (higher = more potent) was -0.32.
TAGTTCTCCACAGCAGTCTGGG: the sensor-assay potency score (higher = more potent) is -0.504.
As for TTCCATACCAACTATAAGCTTT, the sensor-assay potency score (higher = more potent) was -0.179.
On the same count and under the same terms, under TTGATCCGTATTCCACTGCAGG stands -0.697.
On the same count and under the same terms, next, TAAACTGCTTTGCACATGTAGA: -1.07; TAGAACTGATGTGTTCAGCAGG: -0.616.
TTCATCTTTTTGACAACAGAAA showed a sensor-assay potency score (higher = more potent) of -1.6.
Turning to TTTGACAACAGAAAGGTCCCCT, the sensor-assay potency score (higher = more potent) amounted to 0.815.
On the same count and under the same terms, under TATGGGAATGACTCGTGCCTGC stands -0.624.
TTCAATCTCTCCAACTTACGGG gave a sensor-assay potency score (higher = more potent) of 0.0068.
Sequence TTAAAGGTCTCCTTCATCTTTT returned a sensor-assay potency score (higher = more potent) of -0.272.
Sequence TCTGGGAATAAATAACTCCAGG registered a sensor-assay potency score (higher = more potent) of -1.4.

The next assay has as its target PEG10. The description is as above. The note with it: shRNA.
As to TTGCCATCGAACTTCTCTGGGA, the sensor-assay potency score (higher = more potent) was -0.275.
On the same count and under the same terms, under TAGTTGTGCATCAGGTAGTGGG stands -0.718; under TTAAGTTGTTGATCTCTTCAGA, -0.104.
Same read-out and setting: next, TTCTCTGGGAGGTCTTCTGGGC: -0.944.
